Laboratory results published in the supplement of paper PMC12636033.
± gives the standard deviation of the averaged measurements. In all, about 33,000 sequences were measured (“E-score (rank enrichment, -0.5 to 0.5)”: median about -0.0028, highest 2% from about 0.23 on). This is one part of a sample in which the highest values are shown more often than they occur.

System: 2Sb-muMax20 (muMax20 with two 1,3-bis(methyl)benzene Cys staples, A13C/A17C and Q88C/A92C, C-terminal Lys)
Test: PBM 8-mer E-score (E-score (rank enrichment, -0.5 to 0.5)); higher = stronger preferential binding
Method: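 Protein binding microarray (universal PBM chip covering all 10-mers in fixed probe flanks) with chemically synthesized human Max(13-93) bHLH-LZ analogs (not full-length Max) bearing noncanonical residues (hArg, Tha, Aib, Nle at 65) and aromatic Cys staples. Read-out per 8-mer (and its reverse complement): E-score (rank-based enrichment, -0.5 to 0.5) and Z-score of median probe intensity.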

In order of rising “PBM 8-mer E-score” value:
1. CCGCTGGC  -0.26 ± 0.0032
2. CGGGAGGC  -0.24 ± 0.032
3. GACCAGAC  -0.231 ± 0.026
4. AGGAGGTC  -0.222 ± 0.015
5. GGACCAGA  -0.2186 ± 0.0017
6. AGTGGGCC  -0.212 ± 0.019
7. GTCGCGAA  -0.208 ± 0.09
8. CGGTCGGA  -0.196 ± 0.0063
9. GGCTGTGA  -0.181 ± 0.072
10. AGTGGGTC  -0.178 ± 0.017
11. GGCACACA  -0.16 ± 0.044
12. AGCTTAGC  -0.123 ± 0.011
13. GCTAGAAC  -0.0972 ± 0.085
14. ACGGGAAT  -0.08 ± 0.016
15. ACGCAGCA  -0.0676 ± 0.011
16. CCTTTTGC  -0.0513 ± 0.057
17. CTGATACA  -0.049 ± 0.059
18. ACTTATGC  -0.0277 ± 0.024
19. AGTGCGAC  -0.0265 ± 0.057
20. GCAAATCA  -0.0255 ± 0.056
21. AATAGGAA  -0.0166 ± 0.01
22. CGGCGCCG  -0.0151 ± 0.033
23. CAAACTGG  -0.0119 ± 0.034
24. TCTGTGCA  -0.0114 ± 0.085
25. CATTCGTC  -0.00288 ± 0.012
26. ATCATAAA  0.000625 ± 0.011
27. AAGATGCT  0.0039 ± 0.035
28. ACTCACTC  0.00443 ± 0.03
29. ACTGGGTG  0.00505 ± 0.024
30. AATTGGAA  0.00538 ± 0.0076
31. CGTTTAGC  0.00586 ± 0.16
32. CGTGGGTA  0.00707 ± 0.0098
33. GAGATACA  0.0204 ± 0.028
34. ATCGCGAA  0.0277 ± 0.02
35. CATCAATA  0.0338 ± 0.066
36. AATGGGTA  0.039 ± 0.0031
37. ACAGCAAA  0.0417 ± 0.047
38. ATCATGAG  0.0432 ± 0.081
39. CGTTAACA  0.0451 ± 0.018
40. CCTTTCAC  0.0485 ± 0.022
41. CATGGGTA  0.053 ± 0.028
42. CATAGGAA  0.0608 ± 0.002
43. GAACTAGA  0.067 ± 0.017
44. ATAATCAA  0.0744 ± 0.015
45. ATCTTACA  0.075 ± 0.012
46. GTCAATAA  0.075 ± 0.025
47. AGTGGGCA  0.0757 ± 0.023
48. AAGGCACG  0.076 ± 0.023
49. AGCTACTA  0.0815 ± 0.033
50. AAACTAGA  0.08188 ± 0.00023
51. ACTTTGCG  0.0825 ± 0.063
52. ACCCAAGA  0.0956 ± 0.071
53. AAAGGTTA  0.0976 ± 0.032
54. AGCCAACC  0.106 ± 0.0086
55. CAATATTA  0.106 ± 0.017
56. ATTCCGCC  0.107 ± 0.039
57. CTCGCGAC  0.107 ± 0.013
58. TGAGACAA  0.109 ± 0.058
59. GAGATGCA  0.113 ± 0.076
60. AACATAAG  0.118 ± 0.021
61. AGTGGGTA  0.121 ± 0.042
62. GATATTAA  0.123 ± 0.014
63. AAATATTC  0.124 ± 0.084
64. ATGATACC  0.127 ± 0.024
65. GGATATTA  0.128 ± 0.11
66. AATGAACA  0.129 ± 0.016
67. ATCATGAA  0.1293 ± 0.00082
68. CATATTAG  0.132 ± 0.032
69. AGTTAACA  0.138 ± 0.09
70. CATATTAC  0.146 ± 0.071
71. AGTATTAG  0.147 ± 0.0055
72. AAATATGT  0.148 ± 0.031
73. GTTGGGTA  0.1494 ± 0.00044
74. ATCGCGAG  0.151 ± 0.049
75. AAGATACT  0.151 ± 0.031
76. TAATATAA  0.152 ± 0.00074
77. TATATTAA  0.158 ± 0.011
78. CAATATGA  0.159 ± 0.05
79. GAATATTC  0.166 ± 0.09
80. TAATATGA  0.168 ± 0.022
81. ACTATTAA  0.176 ± 0.026
82. AATATTAG  0.178 ± 0.0068
83. GATATTAC  0.187 ± 0.088
84. ACTATTAT  0.194 ± 0.027
85. ATAATCAG  0.198 ± 0.028
86. AACATAAC  0.202 ± 0.012
87. AGTATTAA  0.206 ± 0.061
88. ATCATAAG  0.217 ± 0.062
89. ATCATAAT  0.232 ± 0.024
90. AGTATTAC  0.236 ± 0.075
91. AGTGGGCG  0.237 ± 0.019
92. TAACTAGA  0.238 ± 0.031
93. CATATTAA  0.238 ± 0.062
94. GAATATTA  0.238 ± 0.066
95. ATAATCAT  0.241 ± 0.044
96. AAATATTA  0.243 ± 0.032
97. AAGATACA  0.245 ± 0.033
98. GATGGGTA  0.246 ± 0.021
99. AAATATGA  0.247 ± 0.032
100. ATCGCGAT  0.255 ± 0.036
101. ATGATACA  0.255 ± 0.0028
102. TATAGGAA  0.255 ± 0.038
103. AGTGGGTG  0.259 ± 0.0086
104. AATATTAT  0.259 ± 0.0099
105. AATATTAC  0.26 ± 0.0093
106. AAGATGCA  0.262 ± 0.023
107. ATCATGAT  0.267 ± 0.045
108. GGTGGGTA  0.282 ± 0.063
109. GTCGCGAC  0.291 ± 0.0036
110. AACATAAT  0.297 ± 0.014
111. TGTTAACA  0.301 ± 0.013
112. AATATTAA  0.335 ± 0.045
113. TAATATTA  0.35 ± 0.0053
